# PubChem BioAssay AID720518 (National Center for Advancing Translational Sciences (NCATS), 2013)
# Results filed as inconclusive are left out. Unmarked numbers belong to inactive results. Calls come from the whole dose curve.
# Assay: qHTS for Inhibitors of Cell Surface uPA Generation: Wild-type Protective Antigen (WT-PrAg) Counterscreen for Cherry-picked Compounds; note: 0% is about no effect
# Conditions: cells, WT protective antigen toxicity counterscreen; series mostly up to 115 µM; activity (protection): at the top concentration
row,SMILES,activity (protection)
1,CSc1nc(-c2ccccc2)nc(C(Cl)Cl)n1,-2.51%
2,CCc1ccccc1N1C(=O)CC(Sc2nccc(C)n2)C1=O (stereo not given),0.6%
3,Fc1ccc(N2CCN(c3nc(CN4CCOCC4)nc4scc(-c5ccccc5)c34)CC2)cc1,-1.42%
4,Cc1cccc(CNc2ccc(C(CC(N)=O)NC(=O)c3cccc(Br)c3)cc2[N+](=O)[O-])c1 (stereo not given),0.204%
5,Cc1ccc([C@H]2C(C(=O)O)=CC[C@@H](c3cccc(C)c3)N2S(=O)(=O)c2ccc(C)cc2)cc1,-1.7%
6,Cc1ccc(Nc2nc(Cl)c(C=O)s2)cc1,-2.07%
7,COc1cc(/C=N/NC(=O)c2cc(-c3ccco3)nc3ccccc23)cc(OC)c1O,-2.04%
8,O=C1C=C(NNC(=O)c2ccncc2)CC(c2ccccc2)C1 (stereo not given),-0.199%
9,Cc1nn(-c2ccc(F)cc2)c(C)c1NS(=O)(=O)c1ccc(Cl)cc1,-1.36%
10,Cc1nnc2ccc(-c3ccc(NS(=O)(=O)c4ccc(Cl)s4)cc3)nn12,-1.61%
11,O=C(NCCN1CCOCC1)c1ccccc1Cl,-1.14%
12,Cc1ccccc1-c1nnc(SCC(=O)NCC2CCCO2)o1 (stereo not given),0.534%
13,Nc1cc(=O)[nH]c(SCC(=O)Nc2cccc([N+](=O)[O-])c2)n1,-1.09%
14,CCCCNc1nnc(SCC(=O)c2c(N)n(CCC)c(=O)[nH]c2=O)s1,10.7%
15,O=C(NCCN1CCOCC1)c1ccc2c(c1)N(Cc1ccc(Cl)cc1)CCS2,1.37%
16,COc1ccc(/C(N)=N/OC(=O)Cc2ccccc2OC)cc1,0.289%
17,Cc1ccc(C)c(NC(=O)CCN2CCN(c3ccccc3F)CC2)c1,0.501%
18,COc1cc(C2/C(=C(\O)c3ccc4c(c3)CC(C)O4)C(=O)C(=O)N2CC2CCCO2)cc(OC)c1OC (stereo not given),-0.464%
19,CCCOC(=O)CSC1=C(C#N)C(c2ccccc2Cl)CC(=O)N1 (stereo not given),-1.5%
20,CCCCN(CC(=O)Nc1cccc(S(=O)(=O)N2CCCC2)c1)Cc1nc2ccccc2c(=O)[nH]1,-2.42%

row,SMILES,activity (protection)
1,CCOc1ccc(NS(=O)(=O)c2coc(C(N)=O)c2)cc1,-0.713%
2,CCOc1cc(C(=S)N2CCOCC2)ccc1OC(=O)c1cccc(C)c1,-2.03%
3,Cn1cnc([N+](=O)[O-])c1Sc1ccc(Br)cc1,-1.73%
4,COc1ccccc1C(=O)NCCC(=O)NCC(c1ccc(F)cc1)N1CCOCC1 (stereo not given),-1.45%
5,CCc1ccc(NC(=O)Cn2cnc([N+](=O)[O-])c2)cc1,-0.969%
6,Cc1cccc(N2CCN(Cc3ccc(Br)o3)CC2)c1C,2.05%
7,CC(C)C(NC(=O)Cc1ccccc1)C(=O)N1CCN(c2cccc(Cl)c2)CC1 (stereo not given),-2.55%
8,CCCS(=O)(=O)c1ccc(COC(=O)Cc2ccc([N+](=O)[O-])cc2)cc1,-0.882%
9,Cn1nc(N2CCN(S(=O)(=O)c3ccccc3)CC2)c(=O)n(C)c1=O,-0.197%
10,O=C(CCN1CCN(c2ccccc2F)CC1)Nc1ccc(F)cc1,-2.31%
11,CCCOc1ccc(CC2CCC(=O)NC2=O)cc1 (stereo not given),-1.67%
12,COC(=O)CCNS(=O)(=O)c1ccc2nsnc2c1,-0.224%
13,CC1CCCN(S(=O)(=O)c2cccc([N+](=O)[O-])c2)C1 (stereo not given),0.828%
14,Cc1cc(C)cc(NC(=O)COC(=O)CCn2c(C)csc2=O)c1,0.0327%
15,CC(=O)NC(=S)Nc1ccc([N+](=O)[O-])cc1C,4.08%
16,CCSC1=NCCN1S(=O)(=O)c1ccc(Cl)cc1,-1.62%
17,CC(=O)c1ccc(NC(=O)CN2CCN(c3ccccc3)CC2)cc1,-0.688%
18,COc1ccccc1N1CCN(CC(=O)c2c(C)[nH]c3ccccc23)CC1,3.92%
19,CCOCCCn1c(SCC(=O)Nc2cc(OC)ccc2OC)nc2ccccc2c1=O,-2.4%
20,COC(=O)COc1cc2ccccc2cc1C(=O)Nc1ccccc1,-0.212%
